Experimental findings from article PMC5540273 (PLoS ONE, 2017) are described below.

Some test systems named below: DYRK1B; DYRK2; EGFR; EIF2AK1; EPHA1; EPHA2; EPHA3; EPHA4; EPHA5; EPHA6; EPHA7; EPHA8; EPHB1; EPHB2; EPHB3; EPHB4; EPHB6; ERBB2; ERBB3; ERBB4.
What all share (settings): concentration: 1 μM, replicates: in singlicate; n = 1

The structures appear in SMILES notation.
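Further: KINOMEscan kinase panel screen.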

As for `O=C(Nc1cccc(-c2nn3ccccc3c2-c2ccnc(Nc3cccc(F)c3)n2)c1)c1c(F)ccc(F)c1Cl` [GSK357952], the “%Inh” value amounted to 0% with DYRK1B; 11% in the assay on DYRK2; 100% in the assay with EGFR; 39% in the assay on EIF2AK1; 5% in the assay on EPHA1; 0% in the assay with EPHA2. Also, the “%Inh” value in the assay on EPHA3 stood at 0%; with EPHA4, 25%; in the assay with EPHA5, 0%; in the assay on EPHA6 it was 15%; with EPHA7, 11%; with EPHA8, 19%. Moreover, the “%Inh” value was 6% with EPHB1; 0% in the assay on EPHB2; 4% in the assay with EPHB3; 8% in the assay with EPHB4; 48% in the assay on EPHB6; 82% in the assay with ERBB2. The “%Inh” value is 0% in the assay with ERBB3 and 76% in the assay on ERBB4.

Consider `c1ccc(Oc2ccc(Nc3ccnc4cc(-c5ccc(CNCCN6CCOCC6)o5)ccc34)cc2)nc1` [GW567145], for which the “%Inh” value in the assay on DYRK1B turned out to be 0%; with DYRK2, 15%; in the assay on EGFR it was 39%; in the assay on EIF2AK1 it was 0%; in the assay with EPHA1 it was 72%; in the assay with EPHA2, 12%. For the same compound, the “%Inh” value is on record as 17% in the assay with EPHA3; 0% in the assay on EPHA4; 0% in the assay with EPHA5; 0% in the assay on EPHA6; 0% with EPHA7; 7% in the assay on EPHA8. The “%Inh” value amounted to 0% in the assay on EPHB1; 5% in the assay on EPHB2; 0% with EPHB3; 0% with EPHB4; 98% in the assay on EPHB6; 44% in the assay with ERBB2. In addition, the “%Inh” value with ERBB3 is listed as 98.4%; with ERBB4, 7%.

For `CN(C)Cc1ccc(-c2ccc3c(Nc4ccc(Oc5ccccn5)cc4)ccnc3c2)o1` [GW567148], the “%Inh” value with DYRK1B stood at 0%; with DYRK2 it was 0%; in the assay with EGFR it was 53%; in the assay with EIF2AK1, 0%; in the assay with EPHA1 it was 79%; with EPHA2, 1%. The “%Inh” value is on record as 0% in the assay on EPHA3; 60% with EPHA4; 0% with EPHA5; 53% with EPHA6; 0% with EPHA7; 13% in the assay with EPHA8. The “%Inh” value is 0% in the assay on EPHB1; 0% in the assay on EPHB2; 30% in the assay on EPHB3; 0% in the assay with EPHB4; 97.4% in the assay on EPHB6; 45% in the assay with ERBB2. Moreover, the “%Inh” value with ERBB3 amounted to 98.9%; in the assay with ERBB4 it was 0%.

As for `NCCCC(NC(=O)c1cc(Br)c(-c2ccnc3[nH]ccc23)s1)c1ccccc1.O=C(O)C(F)(F)F.O=C(O)C(F)(F)F` (stereo not drawn) [GSK1287544], the “%Inh” value in the assay on DYRK1B was found to be 22%; in the assay with DYRK2, 37%; with EGFR, 4%; in the assay on EIF2AK1, 0%; in the assay with EPHA1 it was 6%; with EPHA2 it was 0%. In addition, the “%Inh” value with EPHA3 stood at 0%; in the assay with EPHA4, 11%; in the assay with EPHA5, 5%; with EPHA6, 18%; in the assay on EPHA7, 8%; in the assay with EPHA8, 7%. In addition, the “%Inh” value in the assay on EPHB1 is on record as 30%; in the assay on EPHB2, 0%; with EPHB3 it was 0%; in the assay with EPHB4, 15%; with EPHB6, 0%; with ERBB2 it was 0%. Also, the “%Inh” value in the assay with ERBB3 amounted to 0%; in the assay on ERBB4, 15%.

Consider `CCCCc1nn2ncccc2c1-c1ccnc(Nc2ccc(N3CCN(C)CC3)cc2)n1` [GW684941], for which the “%Inh” value is listed as 20% in the assay with DYRK1B; 3% in the assay with DYRK2; 81% with EGFR; 0% in the assay with EIF2AK1; 88% in the assay on EPHA1; 42% in the assay on EPHA2. Further, the “%Inh” value turned out to be 9% in the assay with EPHA3; 29% in the assay with EPHA4; 0% in the assay on EPHA5; 40% in the assay on EPHA6; 0% in the assay with EPHA7; 73% in the assay on EPHA8. Besides, the “%Inh” value was 65% in the assay on EPHB1; 26% in the assay on EPHB2; 18% with EPHB3; 62% with EPHB4; 97.7% in the assay on EPHB6; 69% in the assay with ERBB2. Besides, the “%Inh” value in the assay with ERBB3 worked out at 72%; with ERBB4 it was 66%.

As for `Cc1ccc(C)c(NC(=O)NC2CCN(c3ccnc(Nc4ccc(F)cc4)n3)C2)c1` (stereo not drawn) [GSK1379720], the “%Inh” value was 0% in the assay with DYRK1B; 8% with DYRK2; 0% in the assay on EGFR; 0% with EIF2AK1; 18% in the assay with EPHA1; 0% with EPHA2. The “%Inh” value in the assay on EPHA3, with EPHA4, with EPHA5, in the assay with EPHA6, in the assay with EPHA7 and in the assay with EPHA8 was 0% each time. The “%Inh” value with EPHB1 amounted to 0%; in the assay with EPHB2, 16%; in the assay with EPHB3, 8%; in the assay on EPHB4, 6%; with EPHB6, 24%; in the assay with ERBB2, 43%. Also, the figures for the “%Inh” value with ERBB3 and in the assay with ERBB4 were 11% and 47%, respectively.

Take `Cl.Cl.NCC(NCc1ccc(-c2ccnc3[nH]ccc23)s1)c1ccccc1` (stereo not drawn) [GSK1321565]: the “%Inh” value was 25% in the assay with DYRK1B; 80% in the assay on DYRK2; 24% with EGFR; 0% with EIF2AK1; 24% with EPHA1; 0% in the assay with EPHA2. Moreover, the “%Inh” value in the assay with EPHA3, with EPHA4, in the assay on EPHA5, in the assay on EPHA6, in the assay on EPHA7 and in the assay on EPHA8 was 0% throughout. The “%Inh” value in the assay on EPHB1 is listed as 13%; with EPHB2, 0%; in the assay with EPHB3, 5%; in the assay with EPHB4, 7%; in the assay with EPHB6, 27%; with ERBB2, 0%. Also, the entries for the “%Inh” value with ERBB3 and in the assay with ERBB4 were 19% and 11%, respectively.

For the compound `Cc1cccc(NC(=O)Nc2ccc(Oc3ncnc4ccn(C)c34)cc2)c1`, the “%Inh” value with DYRK1B is given as 9%; with DYRK2, 0%; in the assay with EGFR it was 1%; with EIF2AK1 it was 0%; in the assay with EPHA1 it was 0%; with EPHA2 it was 0%. In addition, the “%Inh” value with EPHA3 was determined as 17%; in the assay on EPHA4, 0%; in the assay on EPHA5 it was 9%; in the assay on EPHA6, 28%; in the assay with EPHA7 it was 18%; in the assay with EPHA8, 0%. The “%Inh” value in the assay on EPHB1 worked out at 6%; with EPHB2, 0%; with EPHB3, 21%; in the assay with EPHB4, 0%; with EPHB6 it was 91%; in the assay with ERBB2 it was 49%. Moreover, the results for the “%Inh” value with ERBB3 and in the assay with ERBB4 were 0% and 12%, respectively.

As for `Cn1cc(-c2[nH]c3cc(NC(=O)[C@H](N)C4CCCCC4)cc4c3c2C=NNC4=O)cn1`, the “%Inh” value in the assay on DYRK1B is given as 0%; in the assay with DYRK2, 92.3%; with EGFR it was 81%; with EIF2AK1, 0%; with EPHA1, 25%; with EPHA2, 1%. Moreover, the “%Inh” value with EPHA3 is on record as 56%; with EPHA4, 11%; in the assay with EPHA5 it was 12%; in the assay on EPHA6, 14%; in the assay on EPHA7, 4%; in the assay with EPHA8 it was 10%. In addition, the “%Inh” value in the assay with EPHB1 amounted to 15%; in the assay on EPHB2, 0%; with EPHB3 it was 1%; with EPHB4, 0%; in the assay on EPHB6, 92.4%; in the assay on ERBB2 it was 64%. The entries for the “%Inh” value in the assay on ERBB3 and in the assay on ERBB4 were 77% and 36%, respectively.
